Hits are enriched below; roughly 5.3% of the tested compounds scored in any of these assays.
IMPase Li inh – membrane-permeable IMPase blocker, potentiated with lithium | CHO-M1 cells, IP1 TR-FRET (IP-One), carbachol + lithium | Potency, µM (doses to about 59.4 µM), hits mostly inhibitors | 210,000 tested, 0.35% active | AID 1457;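 note: IP1 builds up when IMPase is blocked and the TR-FRET signal falls; nearly all actives have a fitted effect of over 50% in size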
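CHO cells stably expressing M1 receptor (2000/well, cultured 16–30 h) treated 30 min at 37C with compound plus low lithium. Cytosolic IP1 by TR-FRET (665/620 ratio and 620 channel) after 10 min lysis; AC50 by Hill fit.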
PNC assembly inh – inhibitors of perinucleolar compartment assembly | 140,000 tested, 3.1% active | activity change (PNC), negative = inhibition, % at 10 µM | AID 2417 | PC3M PTB-GFP, PNC prevalence imaging, 16 h; active compounds read low;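 active = readout at or below -70, meaning at least 70% loss of cells showing the perinucleolar compartment, a nuclear body marking cancer cells; inconclusive = readout between -30 and a set limit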
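Compounds are pinned in duplicate onto adhered PC3M cells stably expressing GFP-tagged PTB and incubated 16 h at 37 C. Cells are then fixed, nuclei stained with Hoechst, and PNC-positive cells counted.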
12-hLO inh – blocks human 12-lipoxygenase activity | AID 1452 | purified 12-hLO, xylenol orange hydroperoxide absorbance | 150,000 tested, 0.12% active | P18054 | Potency, µM (series often up to 57.1 µM), usual class: inhibitors; note: nearly all actives have a fitted effect of over 55% in size
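Xylenol orange chromogenic assay: hydroperoxide from 12hLO oxidises Fe(II), giving red-shifted Fe(III)-XO absorbance. Conditions: 150 nM enzyme, 40 uM arachidonic acid, 25 mM Hepes pH 7.0, 0.01% Triton X-100, 30 min, room temperature.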
IMPase inh – membrane-permeable compound that blocks inositol monophosphatase. 120,000 tested, under 10 active. inhibition (IP1 accumulation), % at 46.1 µM. AID 901. CHO-M1 cells, IP1 accumulation, HTRF TR-FRET ratio. P97697; active = well fitted curve in the direction sought with a large enough effect in the signal ratio, not every such curve was filed as active; inconclusive = small, poorly fitted or top-dose-only effect, or a change in a side signal; inactive = no such curve, though single readings can be large or run the other way; the % refers to the signal ratio;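 note: cells stimulated with carbachol in lithium chloride buffer; higher means more IMPase inhibition seen as more IP1 and lower FRET ratio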
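Measured: the HTRF emission ratio (665/620 nm) plus the 620 nm donor channel, each fitted to the Hill equation to give AC50. Cells were CHO-M1 given compounds up to 46 uM and a 30 min carbachol stimulation at 37C.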
HPGD inh – HPGD (human) dehydrogenase inhibition. P15428. Potency, µM, usual class: inhibitors. purified HPGD, NADH fluorescence kinetic, PGE2 substrate. 150,000 tested, 4.3% active; active = well fitted inhibition curve with a large enough effect, not every such curve was filed as active; inconclusive = small, poorly fitted or top-dose-only effect, or another doubt; inactive = no such curve, though single readings can be large or run the other way
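NADH formation kinetics: reaction with 30 uM PGE2 and 1 mM NAD+ (final), 20 nM enzyme, Tris-HCl pH 8 with Tween 20, after 15 min compound preincubation at room temperature. Fluorescence change, last versus first of five reads.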
15-hLO-2 inh – 15-hLO-2 (ALOX15B) enzyme inhibition; purified 15hLO-2, xylenol orange hydroperoxide absorbance; AID 881; O15296; 110,000 tested, 0.56% active; Potency, µM (titrated, usually from 57.1 µM), hits mostly inhibitors; note: nearly all actives have a fitted effect of over 60% in size
Target sequence (O15296 whole entry, looked up): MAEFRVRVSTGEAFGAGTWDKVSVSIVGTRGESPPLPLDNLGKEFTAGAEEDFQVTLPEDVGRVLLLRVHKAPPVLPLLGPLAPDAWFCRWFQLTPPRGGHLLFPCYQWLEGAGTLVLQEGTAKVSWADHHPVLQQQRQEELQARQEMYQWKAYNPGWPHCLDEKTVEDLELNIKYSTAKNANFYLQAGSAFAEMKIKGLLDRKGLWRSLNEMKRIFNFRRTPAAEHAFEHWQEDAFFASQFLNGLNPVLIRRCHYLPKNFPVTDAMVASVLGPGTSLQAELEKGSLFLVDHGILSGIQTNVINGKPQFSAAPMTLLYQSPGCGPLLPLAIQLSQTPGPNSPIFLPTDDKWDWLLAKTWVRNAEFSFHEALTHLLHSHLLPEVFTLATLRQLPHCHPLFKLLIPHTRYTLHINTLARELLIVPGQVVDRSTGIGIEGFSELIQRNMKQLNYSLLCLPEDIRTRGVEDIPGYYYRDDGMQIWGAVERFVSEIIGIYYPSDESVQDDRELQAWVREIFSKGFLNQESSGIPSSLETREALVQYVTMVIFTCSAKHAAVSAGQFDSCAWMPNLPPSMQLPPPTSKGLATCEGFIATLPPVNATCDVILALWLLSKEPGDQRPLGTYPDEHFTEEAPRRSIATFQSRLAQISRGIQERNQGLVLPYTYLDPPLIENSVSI
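Read-out: hydroperoxide product oxidises ferrous iron, measured as xylenol orange complex via the 573-to-405 nm absorbance ratio after 30 min. Reaction: 50 nM enzyme, 15 min compound preincubation, 45 uM arachidonic acid, 90 min RT, Hepes pH 7.5 with Triton X-100.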
A number is an active result; – = inactive; ? = inconclusive; · = no result shown; [ ] = dose if it differs, or a comment. Unless noted, calls come from the whole dose curve; as a rule, active = well fitted curve in the direction sought with a large enough effect; inconclusive = small, poorly fitted or top-dose-only effect, or another doubt; inactive = no such curve, though single readings can be large; an effect the other way counts as inactive or inconclusive.

SMILES	IMPase Li inh	PNC assembly inh	12-hLO inh	IMPase inh	HPGD inh	15-hLO-2 inh
CC(=O)N1CCCc2cc(S(=O)(=O)NCCC3=CCCCC3)ccc21	–	-86	–	–	–	–
COC(=O)CSc1nnc(CNC(=O)Cc2ccccc2)n1-c1ccccc1OC	–	–	–	–	–	–
COc1ccc(CCn2c(-c3cc([N+](=O)[O-])cc([N+](=O)[O-])c3)nc3nc4ccccc4nc32)cc1OC	–	–	–	–	–	·
Cc1ccc(SCCC(=O)N2CCOCC2)cc1	–	?	–	–	–	–
O=C(/C=C/c1c(Cl)cccc1Cl)n1cccn1	–	-94.7	–	–	–	·
O=C(Cc1cccs1)NCc1ccncc1	–	?	–	–	–	–
CS(=O)(=O)c1ccc(S(=O)CC(=O)Oc2ccc(Cl)cc2)c([N+](=O)[O-])c1 (stereo not drawn)	–	·	·	·	·	·
CCn1c(=O)cc(SCC(=O)NCc2cccnc2)c2ccccc21	10µM	–	–	?	?	–
O=c1c(O)c(-c2ccccc2)oc2ccc3occc3c12	–	·	–	·	?	–
COc1ccccc1NS(=O)(=O)c1cc(C(=O)O)ccc1F	·	·	–	·	–	·
Oc1ccccc1NCC(O)Cn1ccc2ccccc21 (stereo not drawn)	·	–	–	–	·	12.6µM
O=C(N/N=C\c1ccccn1)C1COc2cc3ccccc3cc2O1 (stereo not drawn)	–	?	–	–	14µM	–
Cc1cccc(CNc2ncnc3ccc(-c4cccc(NS(C)(=O)=O)c4)cc23)c1	–	·	–	·	?	–
Nc1ncnc(Sc2ccc(Cl)cc2)c1[N+](=O)[O-]	–	-103.0	–	·	–	·
CCOC(=O)c1cnc2c(ccc3ccccc32)c1Nc1ccc(N(C)C)cc1	·	·	·	–	·	·
O=C(CSC1=NCCS1)NC1CCCC1	–	–	–	–	25µM	–
CCC1=C2CC[C@H]3C(=O)N(C)C(=O)[C@H]3[C@H]2[C@@]2(C)C(=O)N(CC3CC3)C(=O)N2C1=O	–	·	–	·	–	–
O=C(NCC1CCCO1)c1cnn2c1NC(c1ccccc1)CC2C(F)(F)F (stereo not drawn)	–	–	–	–	25µM	–
Cc1ccc(NC2(c3nnnn3-c3c(C)cccc3C)CCCCC2)cc1	–	?	–	·	–	·
COc1cc(NS(=O)(=O)c2ccc(NC(=S)NC(=O)COc3ccccc3OC)cc2)nc(OC)n1	–	·	·	·	·	·
CCOc1ccc(C2c3c(oc4ccc(C)cc4c3=O)C(=O)N2Cc2ccc3c(c2)OCO3)cc1OC (stereo not drawn)	·	·	·	–	·	·
CC(=O)C1=C(O)C(=O)N(Cc2cccnc2)C1c1ccccc1Cl (stereo not drawn)	–	–	–	–	–	–
Cc1cc(N2CCC(C)CC2)n2nc(C)c(-c3ccccc3)c2n1	–	–	–	–	?	–
CC1(C)NC(=O)N(CC(O)COc2cc3ccccc3cc2C(=O)N2CCCCC2)C1=O (stereo not drawn)	–	–	–	–	–	–
COc1ccc(C(=O)NCc2cn3c(C)csc3n2)cc1OC	–	-100	–	–	–	·
SMILES	IMPase Li inh	PNC assembly inh	12-hLO inh	IMPase inh	HPGD inh	15-hLO-2 inh
Brc1nc(Br)n(Cc2ccccc2)n1	–	·	·	·	·	·
CCN1CCN(C(=O)c2ccc(CSc3ccc(C)cc3)cc2)CC1	–	–	–	–	14µM	–
CC(=O)Nc1ccc(-c2cn3ccsc3n2)cc1	–	?	–	–	–	–
O=C(NC1CS(=O)(=O)CC1NCc1ccco1)c1ccccc1 (stereo not drawn)	–	-96.0	–	–	–	–
Cc1ccccc1CNC(=O)c1ccccc1	–	?	–	–	16µM	–
CN1CCN(C(=S)c2ccc(-c3cccc(Cl)c3Cl)o2)CC1	–	–	–	·	22µM	·
CC1(C)CC(=O)C(C(C2=C(O)CC(C)(C)CC2=O)c2ccc(Cl)c([N+](=O)[O-])c2)C(=O)C1 (stereo not drawn)	–	·	·	·	·	·
CC(C)c1nnc(NC(=O)c2cccc(NC(=O)C(F)(F)F)c2)s1	–	·	·	·	·	·
N#CC1=C(N)SC(N)=C(C#N)C1CCC1CCCCC1	–	–	?	–	16µM	–[2.29 µM]
S=c1nc(-c2ccco2)[nH][nH]1	–	–	–	–	22.4µM	–
O=c1[nH]ncn1-c1cccc(C(F)(F)F)c1	–	-106	–	–	–	·
Cc1cc(C(=O)Nc2c(C)nn(Cc3c(Cl)cccc3Cl)c2C)no1	–	–	–	–	–	–
COc1ccc(C)cc1NS(=O)(=O)c1ccc(NC(=O)CN(c2cc([N+](=O)[O-])ccc2C)S(C)(=O)=O)cc1	–	?	–	·	–	·
O=c1c(-c2cc(O)c(O)c(O)c2)coc2cc(O)c(O)c(O)c12	–	·	–	·	7.1µM	–
O=C(NNS(=O)(=O)c1ccccc1)C1CCN(S(=O)(=O)c2ccc(Cl)cc2)CC1	–	-100	–	–	–	·
COc1cccc(Nc2ncc3nc(C)c(=O)n(CCC#N)c3n2)c1	–	·	–	·	–	–
O=C(C(Cc1ccccc1)n1cccc1)N1CCCCCC1 (stereo not drawn)	–	–	–	–	28µM	–
COc1ccccc1N(C)S(=O)(=O)c1ccc(C(=O)OCC(=O)N2CCCCCC2)cc1	–	·	·	·	·	·
CCOc1cc(S(=O)(=O)NC2CCCCCC2)ccc1F	–	–	–	–	25.1µM	–
COc1ccc(C(=O)OCC(=O)N2CCCC2=O)c(OC)c1	–	·	·	·	·	·
COc1ccc(NCC(=O)N/N=C/c2cc([N+](=O)[O-])ccc2N2CCCC2)cc1	–	·	·	·	·	·
C=C[C@@H](C1=CC(=O)C(OC)=C(OC)C1=O)c1ccccc1	–	·	·	·	20µM	·
O=C(c1ccc(COc2ccccc2Cl)o1)N1CCCC1	–	?	–	–	–	–

Screening results from PubChem BioAssay.
